# Shown is part of a subset that was picked to be rich in the strongest signals.
# B1: RVL (Remusatia vivipara), B5LYJ9 (protein)
# chain: MAKLLLFLLPAILGLLVPRSAVALGTNYLLSGQTLDTEGHLKNGDFDLVMQDDCNLVLYNGNWQSNTANNGRDCKLTLTDYGELVIKNGDGSTVWKSGAQSVKGNYAAVVHPDGRLVVLGPSVFKIDPWVRGLNSLRFRNIPFTNNLLFSGQVLYGDGRLTAKNHQLVMQGDCNLVLYGGKYGWQSNTHGNGEHCFLRLNHKGELIIKDDDFKTIWSSRSSSKQGEYVLILQDDGFGVIYGPAIFETSSKRSIAAS
# Legend:
# Assay in all cases: glycan array binding signal (z-score within array); higher = stronger binding
# Details in all cases: glycan notation: IUPAC condensed, linker removed
# [1] = molecular target: Fuc(a1-2)Gal(b1-4)GlcNAc(b1-3)Gal(b1-4)GlcNAc(b1-3)Gal(b1-4)GlcNAc
# In short: (§1)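 Columns mapping to the same glycan were averaged after glycan names were converted to IUPAC-condensed notation. The data come from 3228 arrays in the Consortium for Functional Glycomics database, limited to those with an available protein sequence. Binding is reported as a within-array Z-score averaged across arrays of one protein sequence and across linkers.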
# [2] = molecular target: Fuc(a1-2)Gal(b1-4)[Fuc(a1-3)]GlcNAc(b1-2)Man(a1-6)[Fuc(a1-2)Gal(b1-4)[Fuc(a1-3)]GlcNAc(b1-2)Man(a1-3)]Man(b1-4)GlcNAc(b1-4)[Fuc(a1-6)]GlcNAc
# In short: as §1
# [3] = molecular target: Fuc(a1-2)Gal6S(b1-3)GlcNAc6S
# In short: as §1
# [4] = molecular target: Fuc(a1-2)Gal6S(b1-4)Glc6S
# In short: as §1
# [5] = molecular target: Fuc(a1-2)[Gal(a1-3)]Gal(b1-4)[Fuc(a1-3)]Glc
# In short: as §1
# [6] = molecular target: Fuc(a1-3)[Gal(b1-4)]GlcNAc(b1-2)Man(a1-3)[Fuc(a1-3)[Gal(b1-4)]GlcNAc(b1-2)Man(a1-6)]Man(b1-4)GlcNAc(b1-4)[Fuc(a1-6)]GlcNAc
# In short: as §1
# [7] = molecular target: Fuc(a1-3)[GalNAc(b1-4)]GlcNAc
# In short: as §1
# [8] = molecular target: Gal(a1-3)Gal(b1-3)GlcNAc(b1-2)Man(a1-3)[Gal(a1-3)Gal(b1-3)GlcNAc(b1-2)Man(a1-6)]Man(b1-4)GlcNAc(b1-4)GlcNAc
# In short: as §1
# [9] = molecular target: Gal(a1-3)Gal(b1-3)GlcNAc(b1-3)GalNAc
# In short: as §1
# [10] = molecular target: Gal(a1-3)Gal(b1-4)GlcNAc(b1-3)GalNAc
# In short: as §1
# [11] = molecular target: Gal(a1-4)Gal(b1-3)GlcNAc(b1-2)Man(a1-3)[Gal(a1-4)Gal(b1-3)GlcNAc(b1-2)Man(a1-6)]Man(b1-4)GlcNAc(b1-4)GlcNAc
# In short: as §1
# [12] = molecular target: Gal(a1-4)Gal(b1-4)GlcNAc(b1-2)Man(a1-3)[Gal(a1-4)Gal(b1-4)GlcNAc(b1-2)Man(a1-6)]Man(b1-4)GlcNAc(b1-4)GlcNAc
# In short: as §1
# [13] = molecular target: Gal(b1-3)GlcNAc(b1-3)Gal(b1-4)GlcNAc
# In short: as §1
# [14] = molecular target: Gal(b1-3)GlcNAc(b1-3)Gal(b1-4)GlcNAc(b1-6)[Gal(b1-3)GlcNAc(b1-3)]Gal(b1-4)Glc
# In short: as §1
# [15] = molecular target: Gal(b1-3)GlcNAc(b1-3)GalNAc
# In short: as §1
# [16] = molecular target: Gal(b1-3)GlcNAc(b1-6)Gal(b1-4)GlcNAc
# In short: as §1
# [17] = molecular target: Gal(b1-4)GlcNAc(a1-6)Gal(b1-4)GlcNAc
# In short: as §1
# [18] = molecular target: Gal(b1-4)GlcNAc(b1-2)Man(a1-3)[Gal(b1-4)GlcNAc(b1-2)Man(a1-6)]Man(b1-4)GlcNAc(b1-4)[Fuc(a1-6)]GlcNAc
# In short: as §1
# [19] = molecular target: Gal(b1-4)GlcNAc(b1-2)Man(a1-6)Man(b1-4)GlcNAc(b1-4)GlcNAc
# In short: as §1
# [20] = molecular target: Gal(b1-4)GlcNAc(b1-3)Gal(b1-4)Glc
# In short: as §1
# [21] = molecular target: Gal(b1-4)GlcNAc(b1-6)Gal(b1-4)GlcNAc
# In short: as §1
# [22] = molecular target: GalNAc(b1-3)Gal(a1-4)Gal(b1-4)GlcNAc(b1-3)Gal(b1-4)Glc
# In short: as §1
# [23] = molecular target: GalNAc(b1-3)Gal(a1-6)Gal(b1-4)Glc
# In short: as §1
# [24] = molecular target: GlcA(b1-3)GlcNAc
# In short: as §1
# [25] = molecular target: GlcA(b1-6)Gal
# In short: as §1
# [26] = molecular target: GlcNAc(a1-4)Gal(b1-4)GlcNAc(b1-3)Gal(b1-4)GlcNAc(b1-3)Gal(b1-4)GlcNAc
# In short: as §1
# [27] = molecular target: GlcNAc(a1-4)Gal(b1-4)GlcNAc(b1-3)Gal(b1-4)[Fuc(a1-3)]GlcNAc(b1-3)Gal(b1-4)[Fuc(a1-3)]GlcNAc
# In short: as §1
# [28] = molecular target: GlcNAc(b1-2)Man(a1-3)[GlcNAc(b1-2)Man(a1-6)]Man(b1-4)GlcNAc(b1-4)GlcNAc
# In short: as §1
# [29] = molecular target: GlcNAc(b1-2)[GlcNAc(b1-4)]Man(a1-3)[GlcNAc(b1-2)Man(a1-6)]Man(b1-4)GlcNAc(b1-4)GlcNAc
# In short: as §1
# [30] = molecular target: GlcNAc(b1-3)Gal(b1-4)GlcNAc
# In short: as §1
# [31] = molecular target: GlcNAc(b1-3)Man
# In short: as §1
# [32] = molecular target: Man(a1-2)Man(a1-3)Man
# In short: as §1
# [33] = molecular target: Man(a1-3)[Man(a1-6)]Man(a1-6)[Man(a1-2)Man(a1-3)]Man(b1-4)GlcNAc(b1-4)GlcNAc
# In short: as §1
# [34] = molecular target: Man(a1-3)[Man(a1-6)]Man(a1-6)[Man(a1-3)]Man
# In short: as §1
# [35] = molecular target: Man(a1-3)[Man(a1-6)]Man(b1-4)GlcNAc(b1-4)GlcNAc
# In short: as §1
# [36] = molecular target: Man(a1-3)[Man(a1-6)]Man(b1-4)GlcNAc(b1-4)[Fuc(a1-6)]GlcNAc
# In short: as §1
# [37] = molecular target: Neu5Ac(a2-3)Gal(b1-4)GlcNAc(b1-2)[Neu5Ac(a2-3)Gal(b1-4)GlcNAc(b1-6)]Man(a1-6)[Neu5Ac(a2-3)Gal(b1-4)GlcNAc(b1-2)Man(a1-3)]Man(b1-4)GlcNAc(b1-4)GlcNAc
# In short: as §1
# [38] = molecular target: Neu5Ac(a2-3)Gal(b1-4)GlcNAc(b1-3)Gal
# In short: as §1
# [39] = molecular target: Neu5Ac(a2-3)Gal(b1-4)GlcNAc6S
# In short: as §1
# [40] = molecular target: Neu5Ac(a2-6)Gal(b1-4)GlcNAc(b1-2)Man(a1-6)[GlcNAc(b1-2)Man(a1-3)]Man(b1-4)GlcNAc(b1-4)GlcNAc
# In short: as §1
# [41] = molecular target: Neu5Ac9Ac(a2-3)Gal(b1-3)GlcNAc
# In short: as §1
# [42] = molecular target: Neu5Gc(a2-3)Gal(b1-4)GlcNAc
# In short: as §1
binder,measurement,setting,value
B1,glycan array binding signal (z-score),[1],-0.272
same,glycan array binding signal (z-score),[2],9.79
same,glycan array binding signal (z-score),[3],0.483
same,glycan array binding signal (z-score),[4],-0.151
same,glycan array binding signal (z-score),[5],-0.32
same,glycan array binding signal (z-score),[6],0.076
same,glycan array binding signal (z-score),[7],-0.292
same,glycan array binding signal (z-score),[8],0.313
same,glycan array binding signal (z-score),[9],-0.166
same,glycan array binding signal (z-score),[10],-0.178
same,glycan array binding signal (z-score),[11],1.75
same,glycan array binding signal (z-score),[12],1.93
same,glycan array binding signal (z-score),[13],-0.252
same,glycan array binding signal (z-score),[14],-0.574
same,glycan array binding signal (z-score),[15],-0.055
same,glycan array binding signal (z-score),[16],0.004
same,glycan array binding signal (z-score),[17],-0.142
same,glycan array binding signal (z-score),[18],7.05
same,glycan array binding signal (z-score),[19],-0.136
same,glycan array binding signal (z-score),[20],-0.252
same,glycan array binding signal (z-score),[21],-0.216
same,glycan array binding signal (z-score),[22],-0.066
same,glycan array binding signal (z-score),[23],-0.17
same,glycan array binding signal (z-score),[24],-0.098
same,glycan array binding signal (z-score),[25],-0.23
same,glycan array binding signal (z-score),[26],0.124
same,glycan array binding signal (z-score),[27],0.3
same,glycan array binding signal (z-score),[28],0.913
same,glycan array binding signal (z-score),[29],2.4
same,glycan array binding signal (z-score),[30],-0.145
same,glycan array binding signal (z-score),[31],-0.227
same,glycan array binding signal (z-score),[32],-0.197
same,glycan array binding signal (z-score),[33],3.91
same,glycan array binding signal (z-score),[34],0.224
same,glycan array binding signal (z-score),[35],3.8
same,glycan array binding signal (z-score),[36],6.15
same,glycan array binding signal (z-score),[37],3.54
same,glycan array binding signal (z-score),[38],-0.103
same,glycan array binding signal (z-score),[39],-0.033
same,glycan array binding signal (z-score),[40],-0.207
same,glycan array binding signal (z-score),[41],-0.284
same,glycan array binding signal (z-score),[42],-0.111

# — the supplement of paper PMC8728848
